# Screening data as filed in PubChem.
# This is one part of a sample in which hits are shown more often than they occur.
# RORg inh – inhibitors of mouse ROR gamma transcriptional activity | P51450 | Drosophila S2 Gal4-RORgamma UAS-luciferase reporter, 20 h | Potency, µM (series often up to 53.6 µM), without a hit: at the top dose activity change, negative = inhibition, usual class: inhibitors | actives 5.4% (n = 310,000) | AID 2551; also: potency is read from the fitted curve at half-maximal effect; % is scaled to controls: 0 for no effect and ±100 for the full control effect; nearly all actives have a fitted effect of over 60% in size
# Target sequence (P51450 whole entry, looked up, the tested form may be a part): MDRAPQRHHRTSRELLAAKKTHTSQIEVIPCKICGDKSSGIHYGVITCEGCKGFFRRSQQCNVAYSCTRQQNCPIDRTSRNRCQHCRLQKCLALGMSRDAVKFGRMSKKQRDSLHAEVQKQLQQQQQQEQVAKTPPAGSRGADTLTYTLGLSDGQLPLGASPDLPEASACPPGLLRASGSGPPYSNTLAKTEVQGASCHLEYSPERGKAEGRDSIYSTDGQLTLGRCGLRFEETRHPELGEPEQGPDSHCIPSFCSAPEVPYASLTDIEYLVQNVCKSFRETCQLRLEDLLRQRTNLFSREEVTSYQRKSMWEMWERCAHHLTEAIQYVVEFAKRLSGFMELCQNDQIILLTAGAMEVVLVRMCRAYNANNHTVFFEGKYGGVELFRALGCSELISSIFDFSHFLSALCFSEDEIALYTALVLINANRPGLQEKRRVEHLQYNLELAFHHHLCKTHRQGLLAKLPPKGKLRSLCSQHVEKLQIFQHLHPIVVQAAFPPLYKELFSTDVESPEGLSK
#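 Drosophila Schneider cells stably carrying a metallothionein-driven Gal4 DBD–ROR gamma fusion and a UAS-Photinus luciferase reporter were exposed to compound for 1 hr, then induced with copper sulfate (700 uM final) for 20 hr at ambient temperature before luminescence reading.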
# Gal4-VP16 FLuc – counter-screen for ROR gamma inhibitors: Gal4-VP16 reporter; Drosophila S2 Gal4-VP16 UAS-luciferase, luminescence, 20 h; Potency, µM (series often up to 53.6 µM), inactives show at the highest dose activity, negative = inhibition, usual class: inhibitors; actives 3.5% (n = 310,000); AID 2546;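 also: Gal4-VP16 expression switched on by copper sulfate through the metallothionein promoter; potency is read from the fitted curve at half-maximal effect; % is scaled to controls: 0 for no effect and ±100 for the full control effect; nearly all actives have a fitted effect of over 50% in size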
# ERG Ets-DNA blk – blocks human ERG Ets domain binding to DNA; P11308; fluorescence polarization, His-ERG Ets domain / labelled DNA; Potency, µM (doses to about 76.9 µM), inactives show at the highest dose FP activity, negative = inhibition, hits mostly inhibitors; actives 0.028% (n = 370,000); AID 624246; active = well fitted inhibition curve with a large enough effect in the polarisation, with a control signal flat; inconclusive = small, poorly fitted or top-dose-only effect, or effect the other way, or a change in a side signal; inactive = no such curve, though single readings can be large or run the other way; the % refers to the polarisation;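 also: polarization taken with two DNA probes labelled with fluorescein and Texas red; potency is read from the fitted curve at half-maximal effect; % of control where 0% means no effect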
#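 His-tagged ERG Ets domain (1 uM in the protein solution; 300mM KCl, 50mM Tris-HCl, 1mM EDTA, 1mM DTT, pH 7.5) received compound, then a probe mix of 5 nM fluorescein-DNA and 100nM Texas-615-DNA. Fluorescence polarization was read for both dyes.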
# Integrin act MD – activates integrin-mediated alleviation for muscular dystrophy; actives 0.064% (n = 350,000); Potency, µM (top dose mostly 38.3 µM), for inactives: at the highest dose activation, usual class: activators; alpha7betagal myoblasts, beta-gal FDG fluorescence, 48 h; AID 624291;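 also: potency is read from the fitted curve at half-maximal effect; 100% = response of the positive control SU9516; nearly all actives have a fitted effect of over 60% in size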
#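 alpha7betagal+/- myoblasts (passage 13, 250/well) treated 48 h at 37C with compounds at 1:260 dilution of DMSO stock. Lysed, then beta-galactosidase activity read as FDG fluorescence (ex 480/em 540) after 30 min, with pre-read for autofluorescence.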
# Giardia kill – Giardia lamblia killing; activity change, % at 7.66 µM, hits read low; AID 540267; Giardia lamblia trophozoite viability; actives 0.15% (n = 340,000); in the data active = activity change below about -80%; inconclusive = between about -30% and that limit;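 also: parasites exposed to compound for two days anaerobically before the ATP read; % is scaled to controls: 0 for no effect and ±100 for the full control effect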
#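 Giardia trophozoites, 100 cells per well, were exposed to compounds for 48 hrs at 37 deg C under anaerobic conditions; viability was then read as ATP content by bioluminescence after 15-30 min at room temperature.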
# Active calls of the source: *; u = inconclusive; x = no result shown; [ ] = remark or other dose. Unless noted, calls follow the shape of the dose curve; as a rule, active = well fitted curve in the direction sought with a large enough effect; inconclusive = small, poorly fitted or top-dose-only effect, or another doubt; inactive = no such curve, though single readings can be large; an effect the other way counts as inactive or inconclusive.
SMILES,RORg inh,Gal4-VP16 FLuc,ERG Ets-DNA blk,Integrin act MD,Giardia kill
COc1ccc(OCC(=O)c2c[nH]c3ccccc23)cc1,-16.3%,-2.6%,0.0%,-18.7%,-10.0
N#CCCn1cc(/C=N/NC(N)=S)c(-c2ccc(Br)cc2)n1,0.224µM*,0.501µM*,-0.6%,0.4%,-3.8
CC(=O)NC(c1ccccc1)c1cc([N+](=O)[O-])c2cccnc2c1O (centres undefined),7.94µM*,-27.7%,11.7%,-15.5%,-16.5
Cc1sc2ncnc(SCC(=O)c3ccc(Cl)s3)c2c1C,36.9%,-10.2%,x,x,x
CC1(C)CC2(CCO1)C(Nc1ccccc1)=NC(=S)N2c1ccccc1 (centres undefined),25.1%,2.8%,5.7%,1.8%,0.4
CCOc1ccc(/C=N/NC(=O)c2[nH]c3ccc(C)cc3c2C)cc1,u,u,0.5%,25.5%,20.2
CCOCC(=O)Nc1nc2ccc(OCC)cc2s1,u,u,-16.2%,-32.3%,-12.4
COc1ccccc1N1CCN(C2CCCN(C(=O)CN3CCCCC3=O)C2)CC1 (centres undefined),-45.0%,-0.8%,0.0%,7.2%,2.0
COCCn1c(=O)cnc2cnc(Nc3cccc(OC)c3)nc21,-23.7%,u,x,x,x
COc1ccc(C2CC(c3ccccc3)=NN2c2ccc(C(N)=O)cc2)cc1 (centres undefined),41.6%,-4.0%,13.0%,-31.2%,10.3
COc1ccc(C(=O)Nn2c(SCC(=O)NC3CCCCC3)nc3ccccc3c2=O)cc1,u,12.6µM*,-7.0%,-13.1%,-11.7
O=C(NC1CCCCNC1=O)c1ccco1 (centres undefined),15.6%,2.2%,7.0%,-25.4%,7.1
O=C1N/C(=C\c2ccc(O)cc2)C(=O)c2ccccc21,u,10µM*,3.6%,-42.4%,-3.1
O=C1CCc2cc(S(=O)(=O)N3CCC(C(=O)NCc4ccccn4)CC3)ccc2N1,12.6µM*,u,x,x,x
CC(C)CO/N=C1/C[C@@H](O)[C@@H](O)[C@@H]2[C@H]3C(=O)N(c4ccc(F)cc4F)C(=O)[C@@H]3CC[C@@H]12,2.8%[10 µM],-3.1%[10 µM],x,x,x
COc1ccccc1NC(=S)N1CCN(c2nc(-c3ccccc3)cs2)CC1,14.1µM*,u,6.3%,-40.2%,9.9
COc1ccc(N2CCN(C(=O)C3CCC(Cn4c(=S)[nH]c5ccccc5c4=O)CC3)CC2)cc1 (centres undefined),3.55µM*,7.08µM*,0.0%,-20.4%[7.66 µM],-13.0
O=C(COc1ccc2c(c1)OCO2)Nc1nccs1,10µM*,u,7.0%,u,12.6
CCOc1ccc(NC(=O)CN2CCN(CC(=O)c3ccc(OC)c(OC)c3)CC2)cc1,2.51µM*,5.2%,-0.2%,-34.3%,-11.9
COc1cc(NC(=O)C(=O)NNC(=O)C2CCCCC2)c(OC)cc1Cl,u,u,-17.1%,u,4.0
COc1ccccc1CN=c1c([N+](=O)[O-])nn(-c2ccc3c(c2)OCCO3)n1O,26.9%[10 µM],14.4%,-5.8%,-12.1%,-89.7*
O=[N+]([O-])c1cc(C(F)(F)F)ccc1N1CCN(CCO)CC1,9.6%,-1.0%,0.1%,-30.6%,7.3
Cc1ccc(C(=O)Nc2ccc3c(c2)OCCO3)c(C)c1,3.16µM*,4.47µM*,-3.4%,11.1%,u
Cc1cccc(CNC(=O)CN2C(=O)CSc3c2c(C)nn3-c2ccccc2)c1,x,x,-6.0%,x,x
Cc1ccc2nc(-c3ccccn3)oc2c1,10µM*,u,0.5%,2.6%,u
SMILES,RORg inh,Gal4-VP16 FLuc,ERG Ets-DNA blk,Integrin act MD,Giardia kill
NC(N)=NCCNS(=O)(=O)c1cccc2cnccc12,-13.3%,-8.2%,x,x,x
O=C(c1ccc2c(=O)n(C3CCCC3)c(=S)[nH]c2c1)N1CCN(C2CCCCC2)CC1,-42.0%,1.5%,-9.1%,-8.8%,4.4
O=S(=O)(NCc1ccccn1)c1ccc(Cl)c(C(F)(F)F)c1,7.08µM*,u,8.9%,6.9%,3.0
O=C(O)c1cccc2c1C(=O)c1ccc(-c3ccc(F)cc3F)cc1S2(=O)=O,x,x,-7.1%,18.9%,-24.7
Cc1ccc2c(Cl)cc(Cl)c(OCC(=O)Nc3cccc(S(=O)(=O)N(C)C)c3)c2n1,5.01µM*,10µM*,10.6%,-6.1%,5.4
O=C1CSC(=S)N1/N=C/c1cccc(C(F)(F)F)c1,7.94µM*,u,43.1%,21.3%,11.4
CC(C)c1nn2c(=O)cc(COC(=O)c3ccc(NC(=O)c4cccs4)cc3)nc2s1,x,x,1.3%,x,x
